Source: PubChem BioAssay (NCATS)
Records with an inconclusive call do not appear. Where a call stands in place of a potency, no number is given. Calls of active or inactive are those of the source. The call rests on the fitted dose curve; in most records, active means well fitted inhibition curve with a large enough effect; inconclusive means small, poorly fitted or top-dose-only effect; inactive means flat fitted curve, though single readings scatter.

Molecular target: Luciferin 4-monooxygenase (Photinus pyralis) (UniProt P08659)
Sequence (P08659 whole entry, looked up): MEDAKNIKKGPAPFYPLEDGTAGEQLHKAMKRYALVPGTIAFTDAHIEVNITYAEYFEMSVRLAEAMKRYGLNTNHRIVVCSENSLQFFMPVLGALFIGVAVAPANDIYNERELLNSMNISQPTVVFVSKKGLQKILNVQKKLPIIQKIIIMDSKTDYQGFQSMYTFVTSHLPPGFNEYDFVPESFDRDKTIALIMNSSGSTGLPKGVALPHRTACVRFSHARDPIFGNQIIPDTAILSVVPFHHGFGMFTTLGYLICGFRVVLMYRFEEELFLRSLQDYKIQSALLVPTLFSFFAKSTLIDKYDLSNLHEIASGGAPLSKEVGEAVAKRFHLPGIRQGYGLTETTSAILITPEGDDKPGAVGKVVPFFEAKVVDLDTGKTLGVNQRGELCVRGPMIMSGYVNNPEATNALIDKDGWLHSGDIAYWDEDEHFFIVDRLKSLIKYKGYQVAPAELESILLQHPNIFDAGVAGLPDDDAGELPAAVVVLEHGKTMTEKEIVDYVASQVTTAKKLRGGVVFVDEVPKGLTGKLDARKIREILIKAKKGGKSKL
Assay: Biochemical firefly luciferase enzyme assay for NPC (AID 624030);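 further: purified P. pyralis luciferase at 10 nM with luciferin and ATP substrate; nearly all actives have a fitted effect of over 70% in size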
Conditions: purified P. pyralis luciferase, luminescence, 5 min; series mostly up to 58.6 µM
Summary of the method: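 Direct inhibition of firefly luciferase enzyme (10 nM final, 50 mM Tris Acetate) assessed by luminescence within 5 minutes. Percent activity scaled between DMSO and PTC124 positive control, with concentration-effect curves classified by fit quality and response.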

Question: For `O=[N+]([O-])c1cccc(S(=O)(=O)NCCNS(=O)(=O)c2cccc([N+](=O)[O-])c2)c1`, which Potency is on record?
Answer: inactive

Question: Which Potency does the source give for `CCCCCCCCCCCCCC[N+](C)(C)Cc1ccccc1` here?
Answer: inactive

Question: For `Cc1nc(-c2ccc(Cl)cc2)oc1COC(C)(C)C(=O)O`, which Potency is on record?
Answer: inactive

Question: Which Potency does the source give for `CC(=O)OC[C@H]1O[C@@H](n2ncc(=O)[nH]c2=O)[C@H](OC(C)=O)[C@@H]1OC(C)=O` here?
Answer: inactive

Question: With `FC1(F)C(F)(F)C(F)(F)C2(F)C(F)(F)C(F)(F)C(F)(F)C(F)(F)C2(F)C1(F)F` (centres undefined) as the compound, how does the Potency read?
Answer: inactive

Question: With `CCCCCCCCNC(C)C(O)c1ccc(SC(C)C)cc1` (centres undefined) as the compound, how does the Potency read?
Answer: inactive

Question: `O=C1C(=O)c2ccccc2C(O)=C1C1CCC(c2ccc(Cl)cc2)CC1` (centres undefined) was tested. Which Potency did it give?
Answer: inactive

Question: `O=C(Nc1cccc(C2=NCCN2)c1)Nc1cccc(C2=NCCN2)c1` was tested. Which Potency did it give?
Answer: inactive

Question: For `COc1ccc(/C=N/NC(=O)c2ccncc2)cc1OC`, which Potency is on record?
Answer: inactive

Question: How did the Potency turn out when `CC(C)[N+](C)(C)CC(O)COc1cccc2ccccc12` (centres undefined) was run?
Answer: inactive

Question: With `CC[N+](C)(CC)CCOC(=O)C(O)(c1ccccc1)C1CCCCC1` (centres undefined) as the compound, how does the Potency read?
Answer: inactive

Question: `CC(C)NCC(O)c1ccc2ccccc2c1` (centres undefined) was tested. Which Potency did it give?
Answer: inactive

Question: With `CCc1cc(Cl)c(OC)c(C(=O)NC[C@@H]2CCCN2CC)c1O` as the compound, how does the Potency read?
Answer: inactive

Question: `NC(=S)N/N=C/c1cccnc1` was tested. Which Potency did it give?
Answer: inactive

Question: How did the Potency turn out when `N#CCC(=O)NN` was run?
Answer: inactive

Question: `CCN(CC)CCOc1ccccc1C(=O)CCc1ccccc1` was tested. Which Potency did it give?
Answer: inactive

Question: Which Potency does the source give for `CO[C@]12C[C@@H](COC(=O)c3cncc(Br)c3)CN(C)[C@@H]1Cc1cn(C)c3cccc2c13` here?
Answer: inactive

Question: `COc1ccc(C(=O)c2ccccc2O)c(O)c1` was tested. Which Potency did it give?
Answer: inactive

Question: How did the Potency turn out when `CC(=O)O[C@]1(C(C)=O)CC[C@H]2[C@@H]3C=C(Cl)C4=CC(=O)CC[C@]4(C)[C@H]3CC[C@@]21C` was run?
Answer: inactive
